Measured values published in the supplement of paper PMC6992640.

These compounds were tested on HCI01 (cells of a triple-negative basal-like breast cancer xenograft) (assay: cell viability of combination (% of vehicle); higher = less cytotoxic). Details: 1 µM; 72 h; partner dose: 10 nM.
Method: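 PDX cells were treated for 72 h with each drug at 1 µM plus afatinib (10 nM; 1 µM for WHIM30). Luciferase viability is expressed as percent of vehicle.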

Row | Structure (SMILES) | cell viability of combination
1 | CCCCCCCCCCCCCCCC[n+]1ccccc1.[Cl-] [Cetylpyridinium Chloride] + CN(C)C/C=C/C(=O)Nc1cc2c(Nc3ccc(F)c(Cl)c3)ncnc2cc1O[C@H]1CCOC1 [Afatinib] | 52
2 | CCCCCCCCCCCCCCCC[N+](C)(C)C.[Br-] [Cetrimonium Bromide (CTAB)] + CN(C)C/C=C/C(=O)Nc1cc2c(Nc3ccc(F)c(Cl)c3)ncnc2cc1O[C@H]1CCOC1 [Afatinib] | 50.1
3 | Cc1cc(C(C#N)c2ccc(Cl)cc2)c(Cl)cc1NC(=O)c1cc(I)cc(I)c1O (stereo not given) [Closantel] + CN(C)C/C=C/C(=O)Nc1cc2c(Nc3ccc(F)c(Cl)c3)ncnc2cc1O[C@H]1CCOC1 [Afatinib] | 50.6
4 | Cc1cc(C(C#N)c2ccc(Cl)cc2)c(Cl)cc1NC(=O)c1cc(I)cc(I)c1[O-].[Na+] (stereo not given) [Closantel Sodium] + CN(C)C/C=C/C(=O)Nc1cc2c(Nc3ccc(F)c(Cl)c3)ncnc2cc1O[C@H]1CCOC1 [Afatinib] | 53.2
5 | CCCCCCCCCCCC[N+](C)(C)CCOc1ccccc1.[Br-] [Domiphen Bromide] + CN(C)C/C=C/C(=O)Nc1cc2c(Nc3ccc(F)c(Cl)c3)ncnc2cc1O[C@H]1CCOC1 [Afatinib] | 51
